Compounds without any hit were thinned out: in the full panel of roughly 79,000, 15% have a hit. Unmarked numbers belong to inactive results. Active and inactive are the calls of the source. No stated cut-off is given here; in the data, active means growth inhibition above about 70%; inactive means the rest.

One assay can be described thus: NCI Yeast Anticancer Drug Screen. Data for the rad50 strain (AID 155).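 Further: 0% = growth of vehicle-only cultures of the same strain.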 The conditions noted are these: S. cerevisiae rad50 strain growth inhibition; at 50.0 µM; active compounds read high. The method in brief:
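Growth of the mutant yeast was measured after compound exposure and referenced to vehicle-treated cultures.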
Take `CCCCB1OB(CCCC)OB(CCCC)O1`: the growth inhibition is -1.65%.
On to `c1ccc2oc(C34OC5CC(CC(C5)O3)O4)nc2c1`, for which the growth inhibition is 24.8%.
Take `CCCCCC1CCC(OC(=O)NC)CC1` (stereo not drawn): the growth inhibition was 2%.
In the case of `CCCCN(CCCC)CC(O)c1c2cccc(Cl)c2cc2c(Cl)cccc12` (stereo not drawn), the growth inhibition was 98.9% (active).
The same measure, in the same setting: next, `CC(=O)OC1=C(OC(C)=O)N(S(=O)(=O)c2ccc(C)cc2)CCc2ccccc21`: 31.4%.
Regarding `Clc1ccccc1N=NNc1ccccc1Cl`, the growth inhibition was 15.8%.
Take `[N-]=[N+]=NCC1OCOC1C1OCOC1CN=[N+]=[N-]` (stereo not drawn): the growth inhibition was -6.85%.
As for `CCCCCCCNc1ccc(C(=O)OCC)cc1`, the growth inhibition was -1.5%.
As to `CC(C)C(C(=O)O)N(C)C(=O)c1cnc2ccccc2n1` (stereo not drawn), the growth inhibition is 9.1%.
The same measure, in the same setting: the figure for `CC1OC(O)CC(NC(=O)C(F)(F)F)C1O` (stereo not drawn) is 3.6%; for `O=S(=O)(O)c1cccc2nsnc12` it is -0.35%.
As to `Cc1sc2nc3n(c(=O)c2c1C)N=CN(c1ccccc1)C3`, the growth inhibition was 3%.
With `COc1ccc(C23CCC(=O)N2CCS3)cc1` (stereo not drawn), the growth inhibition is -1.25%.
Same read-out and setting: next, `Nc1ccc(Nc2cc(=O)[nH]c(=O)[nH]2)cc1Cl`: 5.8%; `CCCCC1SCC(=O)N1c1nncs1` (stereo not drawn): 6.35%; `CC(Br)C(=O)NCC(=O)NCC(=O)O` (stereo not drawn): 31.9%.
`CCC(C)c1cc(C(C)(C)C)cc(-n2nc3ccccc3n2)c1OS(=O)(=O)c1cccc(N)c1` (stereo not drawn): the growth inhibition was -4.4%.
Consider `COc1cccc(NC(=O)C(=O)C(C(=O)c2ccccc2F)C2OC(=O)c3ccccc32)c1` (stereo not drawn), for which the growth inhibition was 15.6%.
Regarding `N#C/C(=C/C=C/c1ccccc1)c1ccc([N+](=O)[O-])cc1`, the growth inhibition is 22%.
`COc1ccc(C(CC(C)(C)C)c2ccc(OC)cc2)cc1`: the growth inhibition is -0.9%.
The same measure, in the same setting: next, `CC(=O)OC1COC([n+]2cccc(C(N)=O)c2)C(OC(C)=O)C1OC(C)=O` (stereo not drawn): -36.5%; `CCOC(=O)C(=Cc1ccc(Oc2ccccc2)cc1)C(=O)OCC`: 39.4%; `O=C1C2=C(c3ccccc31)C(c1ccccc1Cl)N1C(=O)CCSC1=N2` (stereo not drawn): 2.9%.

Another assay in a line: NCI Yeast Anticancer Drug Screen. Data for the mec2-1 strain (AID 157). Particulars: S. cerevisiae mec2-1 strain, at 50.0 µM, active compounds read high. In a few lines:
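Readout is yeast growth inhibition, normalised to vehicle-treated controls, in the mec2-1 strain exposed to compound.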
For the compound `O=C(N/N=C1\C(=O)N(c2nccs2)C(=O)C(=O)C1c1nc2ccccc2s1)c1ccccc1O` (stereo not drawn), the growth inhibition is 16.9%.
For the compound `CCc1nc2c([nH]1)c(=O)n(C)c(=O)n2C`, the growth inhibition is -4.6%.
Regarding `O=c1[nH]c2cc([N+](=O)[O-])ccc2nc1/C(=N\Nc1ccccc1)C(O)c1ccc2c(c1)OCO2` (stereo not drawn), the growth inhibition was 5.4%.
Turning to `CCN1CCC(O)(C(C(=O)O)c2ccccc2)CC1` (stereo not drawn), the growth inhibition is -27%.
Take `[Cl][Co][Cl].[NH-]CCC[NH-].[NH-]CCC[NH-]`: the growth inhibition is 21.3%.
Take `O=C(Nc1ccc([N+](=O)[O-])cc1Cl)OCCc1ccccn1`: the growth inhibition is 26.9%.
For the compound `O=C(O)c1cc2oc3ccccc3c2cc1O`, the growth inhibition was -7.5%.
As to `CC(=O)N/C(=C/c1ccccc1)C(=O)NC(C)(C)C`, the growth inhibition was -6.15%.
Consider `COC(=O)C1=C(C)NC(C)=C(C(=O)OC)C1c1ccc(NC(C)=O)cc1`, for which the growth inhibition is -3.7%.
In the case of `c1ccc(C2CN3CCSC3=N2)cc1` (stereo not drawn), the growth inhibition was -34.8%.
With `CC(C)(C)OC(=O)c1cccc(C(=O)OC(C)(C)C)c1`, the growth inhibition was 41.6%.
Consider `O/N=C1/CC2CCCCC2CC1(O)c1ccccc1` (stereo not drawn), for which the growth inhibition is 19.1%.
As to `CC(=O)CC(=O)C1CCC(C(=O)CC(C)=O)CC1` (stereo not drawn), the growth inhibition was 6.2%.
In the case of `Cc1cccc([Si](c2ccccc2)(c2ccccc2)c2ccccc2)c1`, the growth inhibition is -6.35%.
Turning to `CC(=O)NC(CCC(=O)C=[N+]=N)C(=O)O` (stereo not drawn), the growth inhibition was -14.7%.
On the same count and under the same terms, the figure for `O=c1[nH]nnc2ccccc12` is 4.8%; for `O=C(O)C(Nc1ccc(Cc2ccc(NC(C(=O)O)c3ccccc3)cc2)cc1)c1ccccc1` (stereo not drawn) it is 86% (active).
For `CCCCB1OB(CCCC)OB(CCCC)O1`, the growth inhibition was -17.8%.
Turning to `c1ccc2oc(C34OC5CC(CC(C5)O3)O4)nc2c1`, the growth inhibition was 13.2%.
The same measure, in the same setting: next, `CCCCCC1CCC(OC(=O)NC)CC1` (stereo not drawn): 9.85%.
In the case of `CCCCN(CCCC)CC(O)c1c2cccc(Cl)c2cc2c(Cl)cccc12` (stereo not drawn), the growth inhibition is 99.5% (active).
Still for that read-out and setting: next, `CC(=O)OC1=C(OC(C)=O)N(S(=O)(=O)c2ccc(C)cc2)CCc2ccccc21`: 20.4%; `Clc1ccccc1N=NNc1ccccc1Cl`: -2.4%.
Same read-out and setting: next, `[N-]=[N+]=NCC1OCOC1C1OCOC1CN=[N+]=[N-]` (stereo not drawn): 10.6%.
Regarding `CCCCCCCNc1ccc(C(=O)OCC)cc1`, the growth inhibition was 5.35%.
Turning to `CC(C)C(C(=O)O)N(C)C(=O)c1cnc2ccccc2n1` (stereo not drawn), the growth inhibition was -1.2%.
For the compound `CC1OC(O)CC(NC(=O)C(F)(F)F)C1O` (stereo not drawn), the growth inhibition was -4.35%.
As for `O=S(=O)(O)c1cccc2nsnc12`, the growth inhibition was -2.05%.
Turning to `Cc1sc2nc3n(c(=O)c2c1C)N=CN(c1ccccc1)C3`, the growth inhibition is 4%.
With `COc1ccc(C23CCC(=O)N2CCS3)cc1` (stereo not drawn), the growth inhibition is -20.3%.
`Nc1ccc(Nc2cc(=O)[nH]c(=O)[nH]2)cc1Cl`: the growth inhibition is 6.6%.
For `CCCCC1SCC(=O)N1c1nncs1` (stereo not drawn), the growth inhibition is 24%.
Turning to `CC(Br)C(=O)NCC(=O)NCC(=O)O` (stereo not drawn), the growth inhibition was -14.9%.
As for `CCC(C)c1cc(C(C)(C)C)cc(-n2nc3ccccc3n2)c1OS(=O)(=O)c1cccc(N)c1` (stereo not drawn), the growth inhibition was -27.1%.
Still for that read-out and setting: next, `COc1cccc(NC(=O)C(=O)C(C(=O)c2ccccc2F)C2OC(=O)c3ccccc32)c1` (stereo not drawn): 0.95%.
As for `N#C/C(=C/C=C/c1ccccc1)c1ccc([N+](=O)[O-])cc1`, the growth inhibition is 23.4%.
The same measure, in the same setting: next, `COc1ccc(C(CC(C)(C)C)c2ccc(OC)cc2)cc1`: -9%.
`CC(=O)OC1COC([n+]2cccc(C(N)=O)c2)C(OC(C)=O)C1OC(C)=O` (stereo not drawn): the growth inhibition is -22.7%.
The same measure, in the same setting: next, `CCOC(=O)C(=Cc1ccc(Oc2ccccc2)cc1)C(=O)OCC`: -6%; `O=C1C2=C(c3ccccc31)C(c1ccccc1Cl)N1C(=O)CCSC1=N2` (stereo not drawn): 0.4%.

The values are drawn from PubChem BioAssay (NCI).
